In PubChem BioAssay:
Active and inactive are the calls of the source.

How the values were obtained:
[1] = compound effects on lung adenocarcinoma cell viability – A549, calcein-AM fluorescence, 48 h, basal, profiling panel (AID 1162); conditions: higher = more signal
[2] = compound effects on differentiated 3T3-L1 adipocyte viability – cell-based, 3T3-L1 adipocytes, calcein-AM fluorescence, 48 h, basal, profiling panel (AID 1163); conditions: 3T3-L1 adipocytes viability, higher = more signal
[3] = compound effects on hepatocellular carcinoma cell viability – HepG2, calcein-AM fluorescence, 48 h, basal, profiling panel (AID 1164); conditions: higher = more signal
[4] = compound effects on multiple myeloma cell viability – MM1S, calcein-AM fluorescence, 48 h, basal, profiling panel (AID 1165); conditions: higher = more signal
[5] = calcein-AM signal in unstimulated myeloma cells – cell-based, calcein-AM fluorescence, 48 h, PK04 Diversity Set, profiling panel (AID 1166); conditions: RPMI8226 myeloma viability, higher = more signal;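 also: cells grown under basal conditions without added stimulus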
[6] = JC-1 mitochondrial signal, unstimulated HepG2 cells – cell-based, JC-1 fluorescence, 24 h, 100 nL compound, profiling panel (AID 1167); conditions: HepG2 mitochondrial potential, higher = more signal
[7] = JC-1 mitochondrial signal, unstimulated adipocytes – cell-based, JC-1 fluorescence, 3T3-L1 adipocytes, 24 h, 100 nL compound, profiling panel (AID 1168); conditions: JC-1 mitochondrial fluorescence, higher = more signal, called active from +8 up or from −8 down
[8] = JC-1 mitochondrial signal, unstimulated myeloma cells – cell-based, JC-1 fluorescence, RPMI8226, 24 h, 100 nL compound, profiling panel (AID 1169); conditions: JC-1 mitochondrial potential fluorescence, higher = more signal
[9] = JC-1 mitochondrial signal, unstimulated MM1S myeloma – cell-based, JC-1 fluorescence, 24 h, 100 nL compound, profiling panel (AID 1170); conditions: MM1S mitochondrial potential, higher = more signal
[10] = resazurin metabolic signal in A549 cells – cell-based, resazurin fluorescence, 24 h, PK04 Diversity Set, profiling panel (AID 1171); conditions: A549 viability, higher = more signal, called active from +8 up or from −8 down
Also: test concentration not given here.

Row | SMILES | z-score [1] | z-score [2] | z-score [3] | z-score [4] | z-score [5] | z-score [6] | z-score [7] | z-score [8] | z-score [9] | z-score [10]
1 | CCc1cc2c(nc1CC)CCN(CCC(C)=NOC(C)CN1CCCc3nc(C)c(C)cc31)C2 (stereo not given) | 0.566 | -0.326 | 0.595 | -2.4 | -0.305 | 1.31 | -0.415 (inactive) | -0.668 | -0.342 | 0.103 (inactive)
2 | CC(C)[C@@H](OCc1ccccc1)[C@H](C)C=NOC[C@@H](C)[C@H](OCc1ccccc1)C(C)C | 0.243 | -0.231 | -0.661 | 0.27 | 0.0507 | -0.245 | -0.149 (inactive) | 0.0367 | -0.0858 | -0.689 (inactive)
3 | CCOc1ccc(N2C(=O)/C(=C/C=C/c3ccccc3OC)S(=O)(=O)C2c2cccc([N+](=O)[O-])c2)cc1 (stereo not given) | 1.18 | 1.39 | 0.136 | -2.72 | -0.879 | -0.855 | -0.125 (inactive) | -0.732 | -0.0787 | 0.0969 (inactive)
4 | O=C1C[C@@H](O)[C@@H](O)[C@@H]2[C@@H]3C(=O)N(Cc4ccc5c(c4)OCO5)C(=O)[C@@H]3CC[C@@H]12 | 0.254 | 0.797 | 0.0538 | 0.339 | -0.205 | -0.32 | -0.409 (inactive) | -0.893 | 0.358 | -0.14 (inactive)
5 | NCCCCCNC(=O)[C@@H]1C[C@@H]2C(=O)N3CCC[C@H]3C(=O)N2[C@@H]1c1cccc(OCCO)c1 | -0.323 | 0.571 | -0.168 | 0.0689 | 0.0959 | -1.5 | -0.812 (inactive) | 0.167 | 0.543 | 0.142 (inactive)
6 | CCOC(=O)[C@H](CC(C)C)NC(=O)CCC1CC(OC(=O)NCCc2ccc(F)cc2)CC2(CCCC(COC(=O)NCc3ccccc3)O2)O1 (stereo not given in full) | -0.138 | 0.0596 | -3.35 | -3.45 | -3.81 | -2.07 | 0.154 (inactive) | -0.165 | -1.45 | 0.29 (inactive)
7 | COc1ccc(O[C@@H]2[C@H](O)CO[C@H]2C=CC#Cc2ccccc2)cc1 | -0.128 | 0.392 | 0.0395 | -2.54 | -0.0849 | -0.445 | -0.403 (inactive) | 0.617 | 0.113 | 0.357 (inactive)
8 | O=C1CCCC=C1C(O)CCOCc1ccccc1 (stereo not given) | -0.43 | 0.0411 | -0.457 | -1.42 | 0.452 | -0.667 | 0.0503 (inactive) | 0.215 | 0.527 | -0.323 (inactive)
9 | C=CC[C@]1(C(=O)NCc2ccccc2)N=C(c2ccc(OCCCO)cc2)O[C@H]1c1ccccc1 | -1.38 | 0.43 | -1.98 | -2.75 | -3.75 | -0.022 | -0.18 (inactive) | -1.31 | -0.988 | 0.953 (inactive)
10 | CN1C(=O)C2C(C1=O)C1C=C(CCCO)C2C(c2ccc(CN3CCCC3)cc2)N1C (stereo not given) | -0.259 | 0.617 | -0.94 | 0.312 | -1.55 | 0.48 | -0.319 (inactive) | -0.667 | 0.287 | -1.1 (inactive)
11 | C=C(/C(=C/C[C@H](OC(C)=O)c1ccc(OCCO)cc1)c1cnc2ccccc2c1)C(C)C | 0.207 | 1.03 | -0.427 | -0.753 | 0.383 | 1.56 | -0.449 (inactive) | -0.416 | 0.0674 | 1.76 (inactive)
12 | CN1C(=O)C2C=CC(C(O)c3ccc(Br)cc3)N(N(c3ccccc3)c3ccccc3)C2C1=O (stereo not given) | 1.78 | -0.658 | 1.37 | 0.0222 | -0.574 | 0.232 | -1.07 (inactive) | 0.343 | -0.654 | -0.335 (inactive)
13 | COC(=O)c1c(CC[C@@H](CO)NC(=O)N[C@H](Cc2ccccc2)Cn2cc(-c3ccccc3N)nn2)oc(C(C)=O)c1C(=O)OC | 0.238 | 0.475 | 0.169 | -0.0234 | 0.229 | -0.864 | -0.474 (inactive) | -0.415 | 0.65 | -0.0935 (inactive)
14 | CCN1C(=O)[C@H]2[C@H]3[C@H](O)C=CC(=O)[C@@H]3CC[C@H]2C1=O | 0.331 | 0.368 | 0.733 | -0.434 | 0.197 | 0.234 | -0.661 (inactive) | -0.408 | 1.5 | 0.459 (inactive)
15 | CC(C)CON=C1C[C@@H](O)[C@@H](O)[C@@H]2[C@@H]3C(=O)N(C[C@@H]4CCCO4)C(=O)[C@@H]3CC[C@H]12 | -0.31 | -0.528 | -0.222 | 0.12 | -0.259 | -0.637 | -1.27 (inactive) | 0.347 | 0.0335 | 0.322 (inactive)
16 | CO[C@H]1O[C@H](CO)[C@@H](OC(=O)Nc2ccc3c(c2)OCO3)[C@H](OC(=O)Nc2ccccc2-c2ccccc2)[C@@H]1OC(=O)Nc1ccccc1-c1ccccc1 | -0.89 | -0.0426 | -0.251 | -0.624 | -0.775 | -0.121 | 1.34 (inactive) | -1.11 | 0.481 | -1 (inactive)
17 | CCOC(=O)[C@H](Cc1ccccc1)NC(=O)CCC1CC(OC(=O)NCc2ccc3c(c2)OCO3)CC2(CCCC(COC(=O)NCC(c3ccccc3)c3ccccc3)O2)O1 (stereo not given in full) | 1.85 | -0.683 | -0.538 | -3.38 | -3.61 | 1.37 | -0.717 (inactive) | -0.77 | -1.95 | 0.174 (inactive)
18 | O=C1[C@H]2[C@H]3[C@H](O)[C@H](O)CC(=NO[C@@H]4O[C@H](CO)[C@@H](O)[C@H](O)[C@H]4O)[C@@H]3CC[C@H]2C(=O)N1Cc1ccc2c(c1)OCO2 | -0.575 | 1.13 | -0.874 | -0.778 | -1.06 | 0.221 | -1.34 (inactive) | -0.981 | 0.386 | 0.159 (inactive)
19 | O=C1[C@H]2[C@H]3[C@H](O)[C@H](O)CC(=NOCc4ccccc4)[C@@H]3CC[C@H]2C(=O)N1C1CCCCC1 | -0.128 | -1.08 | -0.622 | -0.615 | 0.0958 | -1.19 | -0.652 (inactive) | 0.886 | -0.101 | 0.36 (inactive)
20 | CC=CC1=C(CO)[C@H](O)[C@H]2O[C@H]2[C@H]1O | -0.286 | 0.292 | -0.408 | 0.0314 | -0.054 | -0.722 | 0.382 (inactive) | 0.635 | 0.677 | -0.482 (inactive)
21 | CC1(C)OCC(C(O)C2=CCCCC2=O)CO1 (stereo not given) | -0.423 | 1.76 | 0.588 | -0.402 | -0.999 | 1.28 | -0.0827 (inactive) | -0.606 | 0.724 | -0.939 (inactive)
22 | CC(CCN1CCCCc2nc(C)c(C)cc21)=NOC(C)CN1CCCc2nc(C)c(C)cc21 (stereo not given) | -0.587 | -0.315 | -0.253 | -2.66 | -0.681 | 0.346 | -1.7 (inactive) | 0.133 | -0.269 | 0.37 (inactive)
23 | CC(C)=C1C(=O)C(c2ccccc2)=C2CN3C(=O)N(CCc4ccccc4)C(=O)[C@]3(Cc3ccc(F)cc3)[C@H]21 | -0.751 | -0.0154 | -0.435 | -0.871 | -0.975 | 1.07 | -1.68 (inactive) | -0.0557 | -0.339 | 0.0406 (inactive)
24 | COc1ccccc1CN1C(=O)c2ccccc2[C@@]2(Cc3ccccc3N(C(C)C)C2=O)[C@@H]1c1ccc(CO)cc1 | 0.212 | 0.423 | 1.29 | -0.19 | 0.931 | 0.881 | 0.576 (inactive) | 0.563 | 0.374 | -1.64 (inactive)
25 | O=C1[C@H]2[C@H]3[C@H](O)[C@H](O)CC(=NO[C@@H]4O[C@H](CO)[C@@H](O)[C@H](O)[C@H]4O)[C@H]3CC[C@H]2C(=O)N1C1CCCCC1 | -0.649 | 0.034 | -0.627 | 0.206 | 0.115 | -0.871 | -1.53 (inactive) | 0.368 | -0.11 | 0.302 (inactive)
26 | O=C1c2ccccc2[C@@]2(Cc3ccccc3N(C3CC3)C2=O)[C@H](c2ccc(CO)cc2)N1Cc1ccccc1C(F)(F)F | 0.238 | 0.4 | -0.772 | 0.306 | -0.522 | 1.13 | -0.474 (inactive) | 0.84 | -1.56 | 0.164 (inactive)
27 | C=CC[C@@H]1C=C[C@H](ON=C2c3cc(OC)ccc3O[C@H](c3cccc(OC)c3)[C@H]2O)[C@@H](CO)O1 | 0.27 | -0.855 | 0.925 | 0.334 | -0.0859 | -1.45 | 0.704 (inactive) | -0.148 | -1.12 | -1.25 (inactive)
28 | COC(=O)CC=C[C@H](C)[C@H](CO)NS(=O)(=O)c1ccc(C)cc1 | -0.595 | 0.41 | -0.392 | 0.165 | 0.364 | -0.976 | -0.0535 (inactive) | -0.49 | 0.604 | -0.711 (inactive)
29 | CC(C)=CCCC(C)=CCON=C1[C@H]2CCn3c(=O)n(Cc4cc5c(cc4Cl)OCO5)c(=O)n3[C@H]2[C@H](O)[C@@H]2O[C@H]12 | -0.305 | 0.123 | 0.42 | -0.918 | -0.497 | -0.298 | -0.992 (inactive) | -0.702 | 1.17 | -0.386 (inactive)
